Among all 350,000 compounds or so, about 450 (0.13%) were called active. The rule behind the calls is not given here. Not all results are given here. Measured potencies and affinities stand elsewhere.
Test: inhibitors of VEEV TC-83 cytopathic effect, confirmation, Vero cells (AID 588727)
Conditions: VEEV TC-83 cytopathic effect inhibition, at 20 µM; stronger effect = higher value unless noted
For `CC(C)OC(=O)CSc1nnc(CNc2ccc(Cl)cc2)n1Cc1ccccc1`, the inhibition was “inactive”.
With `Cc1cc(/N=C/C=C2/N(C)c3ccccc3C2(C)C)n(CCC#N)n1` the inhibition was 1.39% (inactive).
With `CC(=O)Nc1c2c(nn1-c1cccc(Cl)c1)CS(=O)(=O)C2` the inhibition was “inactive”.
For `O=C(COC(=O)/C=C/c1ccc(F)cc1)NC1CCCC1`, the inhibition was 2.24% (inactive).
In the case of `Cn1nnnc1Sc1ncnc2scc(-c3ccc(C(F)(F)F)cc3)c12`, the inhibition is reported as “inactive”.
In the case of `CCCCCC1CC(CC(=O)Nc2ccc([N+](=O)[O-])cc2)OC1=O` (stereo not drawn), the inhibition is reported as “inactive”.
With `NC(=NC1CCCCC1)c1ccc(Cl)cc1` the inhibition was 0.26% (inactive).
In the case of `CCCCn1c(=O)[nH]c(=O)c2c1nc(CN(C)Cc1cccc(OC)c1OC)n2CCC`, the inhibition is reported as 6.28% (inactive).
With `CCCCCC(=O)N1C[C@@H](n2cc(COC(=O)c3ccccc3)nn2)[C@H](O)C[C@@H]1c1ccc(OC)cc1` the inhibition was 0.24% (inactive).
In the case of `Cc1cccc(-n2ncc3c(N4CC(C)CC(C)C4)ncnc32)c1` (stereo not drawn), the inhibition is reported as 1.8% (inactive).
In the case of `Cc1cccc(C(=O)NCCNC(=O)c2cccc(C)c2)c1`, the inhibition is reported as “inactive”.
In the case of `CNC(=O)C1=C(C)Nc2nc3ccccc3n2C1c1ccc(F)cc1` (stereo not drawn), the inhibition is reported as 0.17% (inactive).
For `O=C(CC(=O)c1cccc([N+](=O)[O-])c1)Nc1ccccc1Cl`, the inhibition was “inactive”.
With `Cc1ccc(S(=O)(=O)N2C[C@@H](C)[C@]3(C2)[C@H](O)[C@H](OC(=O)NC2CC2)C[C@H]2C(=O)N(c4ccccc4)C(=O)[C@H]23)cc1` the inhibition was 11.5% (inactive).
With `Cc1ccc(S(=O)(=O)N2C[C@@H](C)[C@]3(C2)[C@H](O)[C@H](OC(=O)NCc2ccccc2)C[C@H]2C(=O)N(c4ccccc4)C(=O)[C@H]23)cc1` the inhibition was 5.33% (inactive).
In the case of `COCCNC(=O)CN(c1ccc(OC)c(OC)c1)S(=O)(=O)c1ccc(C)cc1`, the inhibition is reported as 1.04% (inactive).
With `COC(=O)c1ccc(-n2c(C)cc(C(=O)COC(=O)CNS(=O)(=O)c3ccc(C)cc3)c2C)cc1` the inhibition was 0.63% (inactive).
In the case of `CCC(CC)c1nnc(NC(=O)c2c(C)nn(Cc3ccccc3Cl)c2C)s1`, the inhibition is reported as 7.55% (inactive).
In the case of `CC(=O)Nc1ccc(NC(=O)c2c(C)nn(Cc3ccccc3Cl)c2C)cc1`, the inhibition is reported as “inactive”.
For `CC1CC(=O)N(C)c2cc([N+](=O)[O-])ccc2N1` (stereo not drawn), the inhibition was 1.14% (inactive).
With `COC(=O)c1cccc(NC(=S)N2CCOCC2)c1` the inhibition was 0.95% (inactive).
With `CCCCCC(=O)N1C[C@@H](n2cc(COC(=O)c3ccccc3)nn2)[C@H](O)C[C@@H]1c1ccccc1` the inhibition was “inactive”.
With `c1ccc(-c2nc3c([nH]2)CCc2nonc2-3)cc1` the inhibition was 2.3% (inactive).
In the case of `COn1c(-c2ccccc2)nc2c1CCc1c-2no[n+]1[O-]`, the inhibition is reported as 5.93% (inactive).
In the case of `Cc1ccccc1CC(=O)c1ccc(O)c(C)c1O`, the inhibition is reported as 5.23% (inactive).
In the case of `CCc1ccc(NC(=O)CS(=O)CC(=O)Nc2ccc(-n3cnnn3)c(C)c2)cc1` (stereo not drawn), the inhibition is reported as 2.1% (inactive).
In the case of `CCNc1oc(/C=C/c2ccc(OCC)cc2)nc1C#N`, the inhibition is reported as 6.65% (inactive).
In the case of `CCOc1ccc(/C=C/c2nc(C#N)c(NCCCOC)o2)cc1`, the inhibition is reported as 6.2% (inactive).
For `CC1=C(C(=O)Nc2ccccn2)C(c2ccc(Br)cc2)NC(=S)N1` (stereo not drawn), the inhibition was 2.92% (inactive).
In the case of `O=C(O)c1cc([N+](=O)[O-])ccc1Nc1ccccc1`, the inhibition is reported as 0.6% (inactive).
For `O=C(O)c1ccccc1Nc1ccc([N+](=O)[O-])cc1C(=O)O`, the inhibition was “inactive”.
In the case of `O=C(Nc1cccnc1)c1cccnc1Cl`, the inhibition is reported as 0.62% (inactive).
For `CCCCOc1ccc(C(=O)Nc2ccc(N3CCN(C(C)=O)CC3)cc2)cc1`, the inhibition was 3.29% (inactive).
With `CCOc1ccc(C(=O)Nc2ccc(N3CCN(C)CC3)cc2)cc1` the inhibition was 2.08% (inactive).
For `CCc1ccc(NC(=O)CC2C(=O)N(c3cccc(OC)c3)C(=O)N2CCOC)cc1` (stereo not drawn), the inhibition was 1.82% (inactive).
In the case of `Cc1cccc(N(Cc2ccccc2)C(=O)CSC(C)C(=O)Nc2cc(C)on2)c1` (stereo not drawn), the inhibition is reported as 7.94% (inactive).
With `Cc1cc(NC(=O)C(C)SCC(=O)OCC(=O)N(Cc2ccccc2)C(C)(C)C)no1` (stereo not drawn) the inhibition was 1.5% (inactive).
In the case of `CCOC(=O)Cn1cc(C(=O)C2CC2)c2ccccc21`, the inhibition is reported as 1.2% (inactive).
In the case of `COc1cccc(-n2c(CN3CCN(c4ccccc4)CC3)nc3ccc([N+](=O)[O-])cc3c2=O)c1`, the inhibition is reported as 2.74% (inactive).
With `CCC(CC)N1CCN(Cc2nc3ccc([N+](=O)[O-])cc3c(=O)n2-c2ccccc2F)CC1` the inhibition was 22.2% (inactive).
With `COc1cccc(-n2c(CN3CCOCC3)nc3ccc([N+](=O)[O-])cc3c2=O)c1` the inhibition was 7.79% (inactive).
For `O=c1c2cc([N+](=O)[O-])ccc2nc(CN2CCN(c3ccccn3)CC2)n1-c1ccccc1F`, the inhibition was 1.21% (inactive).
With `COc1cc(NC(=O)c2sc3ncn(CC(=O)N4CCCCC4C)c(=O)c3c2C)cc(OC)c1OC` (stereo not drawn) the inhibition was 11.6% (inactive).
With `Cc1ccc(CN2CC(C(=O)NNC(=O)c3ccc(F)cc3)CC2=O)cc1` (stereo not drawn) the inhibition was “inactive”.
With `COCCNC(=O)COC(=O)c1cc(-c2ccc(OC)cc2)nc2ccccc12` the inhibition was 0.73% (inactive).
For `COCCCNC(=O)c1cc(-c2cccnc2)nc2ccccc12`, the inhibition was “inactive”.
For `CN(C)CCN(Cc1cc2cc3c(cc2nc1Cl)OCO3)C(=O)c1ccco1`, the inhibition was 1.49% (inactive).
In the case of `Cc1cccc2cc(CN(CCN(C)C)C(=S)NCc3ccco3)c(=O)[nH]c12`, the inhibition is reported as 6.74% (inactive).
In the case of `CCN(CC)CCNC(=O)c1cc2c(=O)n(CC)c3ccccc3c2s1`, the inhibition is reported as 8.46% (inactive).
In the case of `CC1(C)NC(=O)N(CC(O)CN2CCOCC2)C1=O` (stereo not drawn), the inhibition is reported as 1.64% (inactive).
In the case of `Cc1cc(NC(=O)COc2ccccc2C)ccc1NC(=O)c1ccco1`, the inhibition is reported as 2.11% (inactive).
In the case of `COc1ccc(S(=O)(=O)N(C)c2ccc(C(=O)Nc3cccnc3)cc2)cc1`, the inhibition is reported as 8.16% (inactive).
With `C=C1CC2C(=O)N(Cc3cc(OC)ccc3OC)C(C(=O)OCC)(C(=O)OCC)C1N2C(=O)OC(C)(C)C` (stereo not drawn) the inhibition was “inactive”.
For `COc1ccc(/C=C2\CN(Cc3ccccc3)C/C(=C\c3ccc(OC)cc3OC)C2=O)c(OC)c1`, the inhibition was 6.18% (inactive).
For `CCN1C/C(=C/c2ccc(OC)c(O)c2)C(=O)/C(=C/c2ccc(OC)c(O)c2)C1`, the inhibition was “inactive”.
With `Cc1cc(C)cc(-n2ncc3c2CCCC3NC(=O)CCCn2cncn2)c1` (stereo not drawn) the inhibition was 0.41% (inactive).
For `CCOc1ccccc1-c1nc(CN2CCCC2c2nccs2)c(C)o1` (stereo not drawn), the inhibition was 8.27% (inactive).
In the case of `COc1ccccc1C1CCCN1Cc1nc(-c2cc3c(cc2Cl)OCO3)oc1C` (stereo not drawn), the inhibition is reported as 3.15% (inactive).
For `COc1ccc(OC)c(S(=O)(=O)NCCS(=O)(=O)N2CCN(c3ccccc3)CC2)c1`, the inhibition was 0.7% (inactive).
For `Cc1nc2ccccc2c(=O)n1NC(=O)/C=C/c1ccc(Br)cc1`, the inhibition was “inactive”.
For `Cc1c(NC(=O)Nc2ccccc2)c(=O)n(-c2ccccc2)n1C`, the inhibition was “inactive”.
For `O=C(NC1CCCCC1)c1cc2ccccc2cc1O`, the inhibition was “inactive”.
With `O=C(NNC(=O)c1ccc2ccccc2c1O)NC1CCCCC1` the inhibition was 2.22% (inactive).
With `O=S(=O)(c1cccc2nsnc12)N1CCc2ccccc21` the inhibition was “inactive”.
For `Cc1nnc(N2CCCC(C(=O)NCc3cccc(F)c3)C2)c2nn(-c3ccccc3)c(C)c12` (stereo not drawn), the inhibition was 7.4% (inactive).
With `Cc1ccc(CNc2nc(N)c([N+](=O)[O-])c(NCCO)n2)cc1` the inhibition was 5.11% (inactive).
For `O=c1c2sccc2nc(SCc2cc(=O)n3cc(Cl)ccc3n2)n1-c1ccc(F)cc1`, the inhibition was 6.28% [measured here: 10K pilot screen inhibition, stronger effect = higher value] and the outcome was “inactive”.
In the case of `Cc1ccc2c(c1)cc(C(=O)N[C@@H](Cc1ccccc1)C(=O)O)n2C`, the inhibition is reported as “inactive”.
In the case of `Cc1ccc(CNC(=O)c2cc3c(=O)n(C)c4ccccc4c3n2C)cc1`, the inhibition is reported as 0.2% (inactive).
In the case of `COCCNC(=O)c1cc2oc3ccccc3c2n1C`, the inhibition is reported as 3.48% (inactive).
In the case of `COc1cccc(CNC(=O)c2cc3oc4ccccc4c3n2C)c1OC`, the inhibition is reported as 55% (inactive).
In the case of `Cc1c(C(=O)NCc2cccs2)oc2ccccc12`, the inhibition is reported as 1.87% (inactive).
For `Cn1c(C(=O)NCC2CCCO2)cc2oc3ccccc3c21` (stereo not drawn), the inhibition was 6.64% (inactive).
With `Cn1c(C(=O)NCc2cccs2)cc2c(=O)n(C)c3ccccc3c21` the inhibition was 0.66% (inactive).
In the case of `CCOc1ccccc1CNC(=O)c1cc2occc2n1C`, the inhibition is reported as 3.56% (inactive).
With `CC(C)CCC(=O)N1CCC(N2CCC(C(=O)NCc3ccccn3)CC2)CC1` the inhibition was 0.93% (inactive).
For `CC(C)(C)n1nc2c(c1NC(=O)c1ccc(F)c(F)c1)CS(=O)(=O)C2`, the inhibition was 0.7% (inactive).
In the case of `O=C(C1CC(=O)N(c2ccc(F)cc2)C1)N1CCCCCC1` (stereo not drawn), the inhibition is reported as “inactive”.
With `O=C1c2cccnc2C(=O)N1CO` the inhibition was 0.3% (inactive).
In the case of `CC(C)(C)C1CCc2c(sc3c2C(=O)NC(c2ccco2)N3)C1` (stereo not drawn), the inhibition is reported as 0.21% (inactive).
In the case of `CCC(=O)Nc1cc(C(=O)O)ccc1Sc1ccccc1`, the inhibition is reported as 0.44% (inactive).
For `Cn1cc(CCC(=O)NCc2cccc(Cl)c2)c2ccccc21`, the inhibition was 0.85% (inactive).
In the case of `O=C(COC(=O)c1ccc(Cl)cc1[N+](=O)[O-])NCc1ccco1`, the inhibition is reported as 0.06% (inactive).
In the case of `Cc1ccc(S(=O)(=O)Nc2ccc(C(=O)NCCCn3ccnc3)cc2)cc1[N+](=O)[O-]`, the inhibition is reported as 0.22% (inactive).
With `COc1ccc(COC(=O)c2cccc(S(=O)(=O)N3CCN(C(C)=O)CC3)c2)cc1F` the inhibition was 1.43% (inactive).
In the case of `CC(=O)OC1CCC2(C)C3CCC4(C)C(C(C)=O)CCC4C3CC3OC32C1` (stereo not drawn), the inhibition is reported as 4.89% (inactive).
With `C[C@]12CCC3C(CC[C@@H]4C[C@@H](O)CC[C@]34C)C1CC[C@@H]2O` (stereo partly drawn) the inhibition was 1.93% (inactive).
With `CC(=O)OC1CC2(O)C3CCC4CC(O)CCC4(C)C3CCC2(C)C1C1=CC(=O)OC1` (stereo not drawn) the inhibition was 24.4% (inactive).
With `C[C@]12CCC3C(CC[C@H]4C[C@H](O)CC[C@]34C)C1CC(=O)[C@@H]2O` (stereo partly drawn) the inhibition was 2.26% (inactive).
In the case of `CC12CC[C@H]3[C@@H](CCC4(O)C[C@H](O)CCC34/C=N/NC(=O)Cc3ccccc3)C1(O)CCC2C1=CC(=O)OC1` (stereo partly drawn), the inhibition is reported as 1.62% (inactive).
For `CC12CC[C@H]3[C@@H](CCC4(O)C[C@H](O)CCC34/C=N/NC(=O)c3ccccc3F)C1(O)CCC2C1=CC(=O)OC1` (stereo partly drawn), the inhibition was 8.49% (inactive).
With `CC(=O)OC1CC[C@]2(C#N)[C@H]3CC[C@]4(C)[C@H](C5C=CC(=O)O5)CCC4(O)C3CCC2(O)C1` (stereo partly drawn) the inhibition was 21.3% (inactive).
